# What was measured:
# [1] = biological target: T1, Serine/threonine-protein kinase D2 (Homo sapiens) (UniProt Q9BZL6); conditions: at 1 µM;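 note: mean value of PRKD2 inhibition, from the GSK PKIS screening panel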
# T1 sequence (whole entry): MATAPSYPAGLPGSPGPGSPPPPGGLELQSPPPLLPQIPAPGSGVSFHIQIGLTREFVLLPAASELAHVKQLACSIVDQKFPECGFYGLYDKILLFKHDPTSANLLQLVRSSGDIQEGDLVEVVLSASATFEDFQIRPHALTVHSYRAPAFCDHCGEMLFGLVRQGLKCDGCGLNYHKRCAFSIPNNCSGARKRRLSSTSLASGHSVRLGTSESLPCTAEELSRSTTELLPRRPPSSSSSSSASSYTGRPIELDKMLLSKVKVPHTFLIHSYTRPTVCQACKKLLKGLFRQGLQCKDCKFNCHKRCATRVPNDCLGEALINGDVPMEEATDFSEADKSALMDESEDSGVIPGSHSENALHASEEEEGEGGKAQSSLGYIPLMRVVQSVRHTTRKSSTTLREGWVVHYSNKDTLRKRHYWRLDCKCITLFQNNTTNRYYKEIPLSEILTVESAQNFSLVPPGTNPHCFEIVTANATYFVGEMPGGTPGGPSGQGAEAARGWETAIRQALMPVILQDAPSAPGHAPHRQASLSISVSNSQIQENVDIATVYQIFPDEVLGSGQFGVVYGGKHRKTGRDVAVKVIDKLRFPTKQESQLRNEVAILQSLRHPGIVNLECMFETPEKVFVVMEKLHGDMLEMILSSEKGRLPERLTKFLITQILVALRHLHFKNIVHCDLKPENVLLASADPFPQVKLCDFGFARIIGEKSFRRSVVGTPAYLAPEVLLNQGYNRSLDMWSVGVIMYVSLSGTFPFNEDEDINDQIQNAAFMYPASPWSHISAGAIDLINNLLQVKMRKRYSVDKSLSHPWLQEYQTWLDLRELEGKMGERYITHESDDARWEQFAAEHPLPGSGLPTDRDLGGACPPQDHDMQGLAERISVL
# [2] = biological target: T2, Serine/threonine-protein kinase D3 (Homo sapiens) (UniProt O94806); conditions: at 0.1 µM
# T2 sequence (whole entry): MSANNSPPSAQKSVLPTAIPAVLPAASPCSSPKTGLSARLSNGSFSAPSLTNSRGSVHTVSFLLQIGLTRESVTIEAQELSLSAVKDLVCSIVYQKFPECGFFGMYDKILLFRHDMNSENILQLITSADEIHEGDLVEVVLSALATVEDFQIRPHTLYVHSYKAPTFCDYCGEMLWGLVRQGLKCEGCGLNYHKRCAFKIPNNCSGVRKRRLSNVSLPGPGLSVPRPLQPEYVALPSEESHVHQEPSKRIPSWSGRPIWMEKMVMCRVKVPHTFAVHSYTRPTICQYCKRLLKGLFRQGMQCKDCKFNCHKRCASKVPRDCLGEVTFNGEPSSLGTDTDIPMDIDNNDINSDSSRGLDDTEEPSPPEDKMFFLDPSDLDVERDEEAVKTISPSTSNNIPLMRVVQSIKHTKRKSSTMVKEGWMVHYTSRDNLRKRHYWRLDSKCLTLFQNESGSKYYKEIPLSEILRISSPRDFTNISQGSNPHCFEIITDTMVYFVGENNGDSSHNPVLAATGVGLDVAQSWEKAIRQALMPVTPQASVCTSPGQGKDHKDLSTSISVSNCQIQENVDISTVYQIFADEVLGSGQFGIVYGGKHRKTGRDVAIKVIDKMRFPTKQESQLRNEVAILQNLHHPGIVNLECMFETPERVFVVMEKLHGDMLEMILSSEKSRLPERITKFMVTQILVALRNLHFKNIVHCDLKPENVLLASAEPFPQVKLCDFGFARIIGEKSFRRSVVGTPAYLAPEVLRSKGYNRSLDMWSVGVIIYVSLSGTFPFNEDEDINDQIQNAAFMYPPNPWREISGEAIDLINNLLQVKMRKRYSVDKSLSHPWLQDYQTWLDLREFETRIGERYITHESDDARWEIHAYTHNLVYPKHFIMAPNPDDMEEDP
# [3] = biological target: T2, Serine/threonine-protein kinase D3 (Homo sapiens); conditions: at 1 µM
# [4] = biological target: T3, cGMP-dependent protein kinase 1 (Homo sapiens) (UniProt Q13976); conditions: at 0.1 µM
# T3 sequence (whole entry): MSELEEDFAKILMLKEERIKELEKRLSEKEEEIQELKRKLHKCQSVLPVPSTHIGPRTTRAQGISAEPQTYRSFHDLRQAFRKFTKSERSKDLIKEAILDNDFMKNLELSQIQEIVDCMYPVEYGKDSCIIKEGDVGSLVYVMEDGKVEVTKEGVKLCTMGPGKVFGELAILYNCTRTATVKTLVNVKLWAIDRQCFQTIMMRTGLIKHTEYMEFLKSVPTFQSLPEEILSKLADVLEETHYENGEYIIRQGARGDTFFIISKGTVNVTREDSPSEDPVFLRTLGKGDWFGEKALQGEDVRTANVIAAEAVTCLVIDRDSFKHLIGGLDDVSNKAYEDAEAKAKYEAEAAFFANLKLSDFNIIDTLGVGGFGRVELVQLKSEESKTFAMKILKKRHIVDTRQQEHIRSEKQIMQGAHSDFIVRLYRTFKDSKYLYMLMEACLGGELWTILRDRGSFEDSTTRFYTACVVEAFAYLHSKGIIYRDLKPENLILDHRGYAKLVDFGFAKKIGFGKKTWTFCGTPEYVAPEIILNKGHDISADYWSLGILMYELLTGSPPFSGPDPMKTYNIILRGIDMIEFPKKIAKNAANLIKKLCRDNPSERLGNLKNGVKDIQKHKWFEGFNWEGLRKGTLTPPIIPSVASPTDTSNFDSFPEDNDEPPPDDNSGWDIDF
# [5] = biological target: T3, cGMP-dependent protein kinase 1 (Homo sapiens); conditions: at 1 µM
# [6] = biological target: T4, cGMP-dependent protein kinase 2 (Homo sapiens) (UniProt Q13237); conditions: at 0.1 µM
# T4 sequence (whole entry): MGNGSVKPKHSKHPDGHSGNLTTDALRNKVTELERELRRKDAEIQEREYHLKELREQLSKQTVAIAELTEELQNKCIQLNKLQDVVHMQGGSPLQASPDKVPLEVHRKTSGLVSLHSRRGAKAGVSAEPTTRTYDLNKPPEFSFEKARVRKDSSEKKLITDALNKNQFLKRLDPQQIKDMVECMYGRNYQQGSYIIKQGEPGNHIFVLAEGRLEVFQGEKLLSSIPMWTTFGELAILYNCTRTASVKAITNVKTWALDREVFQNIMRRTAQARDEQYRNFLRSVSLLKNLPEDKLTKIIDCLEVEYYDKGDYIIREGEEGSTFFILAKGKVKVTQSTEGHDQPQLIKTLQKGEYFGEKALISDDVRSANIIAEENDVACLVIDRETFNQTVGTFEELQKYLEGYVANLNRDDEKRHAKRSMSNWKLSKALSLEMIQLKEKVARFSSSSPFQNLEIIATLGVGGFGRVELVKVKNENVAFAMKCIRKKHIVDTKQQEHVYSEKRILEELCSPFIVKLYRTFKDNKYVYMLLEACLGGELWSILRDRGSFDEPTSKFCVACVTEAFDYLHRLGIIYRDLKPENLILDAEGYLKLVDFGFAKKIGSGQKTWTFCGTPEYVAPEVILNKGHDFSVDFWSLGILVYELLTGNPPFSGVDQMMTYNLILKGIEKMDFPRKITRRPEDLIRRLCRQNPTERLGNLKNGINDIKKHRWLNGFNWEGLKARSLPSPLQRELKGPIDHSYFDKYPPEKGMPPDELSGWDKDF
# [7] = biological target: T4, cGMP-dependent protein kinase 2 (Homo sapiens); conditions: at 1 µM
# [8] = biological target: T5, cAMP-dependent protein kinase catalytic subunit PRKX (Homo sapiens) (UniProt P51817); conditions: at 0.1 µM
# T5 sequence (whole entry): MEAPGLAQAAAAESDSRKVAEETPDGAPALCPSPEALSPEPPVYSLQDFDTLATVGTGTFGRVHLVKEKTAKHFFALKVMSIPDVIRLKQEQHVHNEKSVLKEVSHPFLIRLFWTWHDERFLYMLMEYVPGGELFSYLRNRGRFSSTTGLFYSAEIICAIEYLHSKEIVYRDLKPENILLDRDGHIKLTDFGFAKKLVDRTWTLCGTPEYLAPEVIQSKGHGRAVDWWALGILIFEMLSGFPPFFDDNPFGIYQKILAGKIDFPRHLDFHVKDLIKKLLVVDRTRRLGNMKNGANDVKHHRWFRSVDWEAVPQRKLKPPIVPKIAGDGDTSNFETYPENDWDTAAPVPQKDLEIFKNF
# [9] = biological target: T5, cAMP-dependent protein kinase catalytic subunit PRKX (Homo sapiens); conditions: at 1 µM
# [10] = biological target: Rho-associated protein kinase 1 (Homo sapiens) (UniProt Q13464); conditions: at 0.1 µM
# [11] = biological target: Rho-associated protein kinase 1 (Homo sapiens) (UniProt Q13464); conditions: at 1 µM
# [12] = biological target: Rho-associated protein kinase 2 (Homo sapiens) (UniProt O75116); conditions: at 0.1 µM
# [13] = biological target: Rho-associated protein kinase 2 (Homo sapiens) (UniProt O75116); conditions: at 1 µM
# [14] = biological target: Ribosomal protein S6 kinase alpha-1 (Homo sapiens) (UniProt Q15418); conditions: at 0.1 µM
# [15] = biological target: Ribosomal protein S6 kinase alpha-1 (Homo sapiens) (UniProt Q15418); conditions: at 1 µM
# [16] = biological target: Ribosomal protein S6 kinase alpha-3 (Homo sapiens) (UniProt P51812); conditions: at 0.1 µM
# [17] = biological target: Ribosomal protein S6 kinase alpha-3 (Homo sapiens) (UniProt P51812); conditions: at 1 µM
# [18] = biological target: Ribosomal protein S6 kinase alpha-2 (Homo sapiens) (UniProt Q15349); conditions: at 0.1 µM
# [19] = biological target: Ribosomal protein S6 kinase alpha-2 (Homo sapiens) (UniProt Q15349); conditions: at 1 µM
# [20] = biological target: Ribosomal protein S6 kinase alpha-6 (Homo sapiens) (UniProt Q9UK32); conditions: at 0.1 µM;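 note: reported value is the mean inhibition of RSK4, from the GSK PKIS kinase inhibitor screen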
# Ribosomal protein S6 kinase alpha-1 (Homo sapiens), sequence (Q15418 whole entry): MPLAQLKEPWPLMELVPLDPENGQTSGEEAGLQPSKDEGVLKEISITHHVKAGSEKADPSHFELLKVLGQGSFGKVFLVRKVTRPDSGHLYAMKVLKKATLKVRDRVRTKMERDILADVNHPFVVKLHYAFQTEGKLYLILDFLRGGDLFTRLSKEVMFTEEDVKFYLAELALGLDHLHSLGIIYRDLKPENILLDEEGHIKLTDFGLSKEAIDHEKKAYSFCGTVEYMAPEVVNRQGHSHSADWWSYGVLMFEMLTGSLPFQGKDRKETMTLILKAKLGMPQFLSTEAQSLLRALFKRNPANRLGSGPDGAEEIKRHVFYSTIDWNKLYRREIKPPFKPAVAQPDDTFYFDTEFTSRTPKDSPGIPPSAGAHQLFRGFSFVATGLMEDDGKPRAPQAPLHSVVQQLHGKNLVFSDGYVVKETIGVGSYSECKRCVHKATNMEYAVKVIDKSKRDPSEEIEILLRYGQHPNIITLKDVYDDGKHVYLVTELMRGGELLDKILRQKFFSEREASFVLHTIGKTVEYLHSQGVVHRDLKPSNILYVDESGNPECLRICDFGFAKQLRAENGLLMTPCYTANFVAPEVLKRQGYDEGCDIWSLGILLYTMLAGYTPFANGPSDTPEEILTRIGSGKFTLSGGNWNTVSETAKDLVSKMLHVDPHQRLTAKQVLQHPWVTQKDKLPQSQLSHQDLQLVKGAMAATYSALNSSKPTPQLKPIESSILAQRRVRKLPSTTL
# Rho-associated protein kinase 1 (Homo sapiens), sequence (Q13464 2-1354 limits assumed): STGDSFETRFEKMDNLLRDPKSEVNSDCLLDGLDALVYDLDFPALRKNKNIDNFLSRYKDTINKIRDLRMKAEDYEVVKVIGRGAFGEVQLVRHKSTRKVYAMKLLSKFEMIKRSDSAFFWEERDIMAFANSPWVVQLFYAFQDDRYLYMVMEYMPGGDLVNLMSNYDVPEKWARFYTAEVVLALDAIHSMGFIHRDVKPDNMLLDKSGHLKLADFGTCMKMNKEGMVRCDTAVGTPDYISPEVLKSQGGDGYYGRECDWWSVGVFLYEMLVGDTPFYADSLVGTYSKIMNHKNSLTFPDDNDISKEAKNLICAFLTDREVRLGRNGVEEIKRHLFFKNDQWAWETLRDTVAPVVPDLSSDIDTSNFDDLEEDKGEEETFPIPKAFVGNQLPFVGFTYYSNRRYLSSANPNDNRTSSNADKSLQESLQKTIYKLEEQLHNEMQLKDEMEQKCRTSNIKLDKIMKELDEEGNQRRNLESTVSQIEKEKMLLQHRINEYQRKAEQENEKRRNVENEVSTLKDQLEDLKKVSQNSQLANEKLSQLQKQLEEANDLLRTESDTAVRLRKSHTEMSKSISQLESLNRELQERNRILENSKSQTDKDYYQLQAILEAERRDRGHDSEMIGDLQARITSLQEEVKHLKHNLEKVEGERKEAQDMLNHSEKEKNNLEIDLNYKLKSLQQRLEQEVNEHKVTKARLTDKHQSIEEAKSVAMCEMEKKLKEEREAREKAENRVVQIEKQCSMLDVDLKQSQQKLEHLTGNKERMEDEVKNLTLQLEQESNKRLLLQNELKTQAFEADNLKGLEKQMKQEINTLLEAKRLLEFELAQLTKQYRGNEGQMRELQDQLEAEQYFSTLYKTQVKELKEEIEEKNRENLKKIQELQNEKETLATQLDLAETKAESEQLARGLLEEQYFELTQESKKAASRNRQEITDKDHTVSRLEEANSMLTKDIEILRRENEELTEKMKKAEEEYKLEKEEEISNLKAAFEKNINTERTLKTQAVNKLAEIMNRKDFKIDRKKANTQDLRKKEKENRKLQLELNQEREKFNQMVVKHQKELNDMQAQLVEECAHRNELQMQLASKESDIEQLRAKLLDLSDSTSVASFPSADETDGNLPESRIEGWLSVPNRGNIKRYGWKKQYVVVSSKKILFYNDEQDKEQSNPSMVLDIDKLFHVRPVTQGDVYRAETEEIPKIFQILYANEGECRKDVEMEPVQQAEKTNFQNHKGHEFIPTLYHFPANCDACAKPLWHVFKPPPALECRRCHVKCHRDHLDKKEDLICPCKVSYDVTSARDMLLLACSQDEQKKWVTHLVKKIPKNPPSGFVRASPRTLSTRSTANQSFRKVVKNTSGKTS
# Rho-associated protein kinase 2 (Homo sapiens), sequence (O75116 whole entry, looked up): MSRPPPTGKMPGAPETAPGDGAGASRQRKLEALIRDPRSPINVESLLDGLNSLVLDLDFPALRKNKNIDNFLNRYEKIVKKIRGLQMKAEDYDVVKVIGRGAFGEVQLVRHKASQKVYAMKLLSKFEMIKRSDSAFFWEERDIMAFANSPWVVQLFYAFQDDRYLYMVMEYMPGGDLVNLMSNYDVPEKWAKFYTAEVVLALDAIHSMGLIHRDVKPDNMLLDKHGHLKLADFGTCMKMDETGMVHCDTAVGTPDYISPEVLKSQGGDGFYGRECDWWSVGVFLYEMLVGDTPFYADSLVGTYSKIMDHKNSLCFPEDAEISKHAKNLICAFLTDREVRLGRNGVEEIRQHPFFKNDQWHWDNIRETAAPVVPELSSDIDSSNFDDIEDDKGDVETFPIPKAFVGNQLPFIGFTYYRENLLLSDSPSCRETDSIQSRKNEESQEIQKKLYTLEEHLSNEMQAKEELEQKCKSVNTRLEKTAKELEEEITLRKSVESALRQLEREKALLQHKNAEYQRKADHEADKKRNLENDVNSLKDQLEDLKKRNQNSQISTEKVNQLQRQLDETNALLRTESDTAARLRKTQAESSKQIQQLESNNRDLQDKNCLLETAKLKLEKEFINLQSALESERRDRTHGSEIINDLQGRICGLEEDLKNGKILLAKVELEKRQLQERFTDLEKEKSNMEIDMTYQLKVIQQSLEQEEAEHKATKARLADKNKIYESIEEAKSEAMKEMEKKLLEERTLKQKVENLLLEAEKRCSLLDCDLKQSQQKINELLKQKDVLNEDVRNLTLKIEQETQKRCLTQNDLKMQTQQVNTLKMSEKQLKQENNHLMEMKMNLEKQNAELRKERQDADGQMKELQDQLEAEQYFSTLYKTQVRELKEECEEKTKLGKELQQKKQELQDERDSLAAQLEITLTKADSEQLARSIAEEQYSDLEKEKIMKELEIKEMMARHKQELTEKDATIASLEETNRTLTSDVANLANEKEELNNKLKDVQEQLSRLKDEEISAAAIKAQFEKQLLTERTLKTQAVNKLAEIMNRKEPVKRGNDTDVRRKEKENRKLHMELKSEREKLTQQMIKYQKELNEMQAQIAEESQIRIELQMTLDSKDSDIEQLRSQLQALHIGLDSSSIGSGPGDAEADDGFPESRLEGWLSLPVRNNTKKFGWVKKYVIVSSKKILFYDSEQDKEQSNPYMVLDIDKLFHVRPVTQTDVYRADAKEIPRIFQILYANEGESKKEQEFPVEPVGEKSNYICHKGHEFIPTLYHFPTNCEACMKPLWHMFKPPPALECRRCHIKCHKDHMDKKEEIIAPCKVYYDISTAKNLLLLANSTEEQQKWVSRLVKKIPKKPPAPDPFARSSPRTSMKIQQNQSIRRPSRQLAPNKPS
# Ribosomal protein S6 kinase alpha-2 (Homo sapiens), sequence (Q15349 whole entry): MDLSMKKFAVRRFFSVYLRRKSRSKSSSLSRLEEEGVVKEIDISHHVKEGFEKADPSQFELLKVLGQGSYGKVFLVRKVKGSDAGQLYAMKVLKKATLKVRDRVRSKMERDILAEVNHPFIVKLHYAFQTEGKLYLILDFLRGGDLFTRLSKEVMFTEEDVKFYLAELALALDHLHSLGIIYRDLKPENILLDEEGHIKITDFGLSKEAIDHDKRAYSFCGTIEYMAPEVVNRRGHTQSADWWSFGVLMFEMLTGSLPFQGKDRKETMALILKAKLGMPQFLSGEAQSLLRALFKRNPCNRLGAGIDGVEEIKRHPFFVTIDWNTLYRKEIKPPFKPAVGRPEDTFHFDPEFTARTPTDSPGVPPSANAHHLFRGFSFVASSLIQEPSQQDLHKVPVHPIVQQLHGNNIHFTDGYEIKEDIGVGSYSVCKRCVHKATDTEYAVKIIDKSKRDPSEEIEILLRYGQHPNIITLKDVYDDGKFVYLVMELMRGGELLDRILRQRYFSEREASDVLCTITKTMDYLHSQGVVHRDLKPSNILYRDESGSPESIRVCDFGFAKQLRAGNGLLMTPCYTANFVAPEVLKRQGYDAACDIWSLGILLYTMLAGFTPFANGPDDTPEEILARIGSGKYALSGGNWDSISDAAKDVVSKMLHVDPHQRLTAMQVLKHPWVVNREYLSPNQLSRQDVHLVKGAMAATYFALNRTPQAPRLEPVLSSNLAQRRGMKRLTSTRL
# Ribosomal protein S6 kinase alpha-3 (Homo sapiens), sequence (P51812 whole entry): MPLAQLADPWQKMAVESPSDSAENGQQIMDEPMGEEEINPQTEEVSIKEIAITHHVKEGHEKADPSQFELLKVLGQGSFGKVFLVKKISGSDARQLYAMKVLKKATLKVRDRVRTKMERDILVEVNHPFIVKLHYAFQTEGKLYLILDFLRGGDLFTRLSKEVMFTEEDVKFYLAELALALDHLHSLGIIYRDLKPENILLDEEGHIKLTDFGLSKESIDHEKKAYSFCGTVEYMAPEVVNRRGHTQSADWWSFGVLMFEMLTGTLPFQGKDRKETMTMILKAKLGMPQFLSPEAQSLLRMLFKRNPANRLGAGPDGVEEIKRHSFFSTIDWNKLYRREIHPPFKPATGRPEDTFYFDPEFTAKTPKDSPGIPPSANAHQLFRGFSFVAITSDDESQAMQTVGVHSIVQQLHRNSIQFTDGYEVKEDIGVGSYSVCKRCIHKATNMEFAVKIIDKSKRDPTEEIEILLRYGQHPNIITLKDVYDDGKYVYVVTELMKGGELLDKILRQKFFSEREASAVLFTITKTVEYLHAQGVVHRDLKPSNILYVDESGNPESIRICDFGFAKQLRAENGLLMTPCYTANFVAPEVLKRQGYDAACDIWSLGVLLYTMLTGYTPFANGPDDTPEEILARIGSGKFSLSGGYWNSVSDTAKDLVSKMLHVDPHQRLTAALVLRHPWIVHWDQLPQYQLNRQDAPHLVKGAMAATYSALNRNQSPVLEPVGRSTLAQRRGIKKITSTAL
Compound,inhibition [1],inhibition [2],inhibition [3],inhibition [4],inhibition [5],inhibition [6],inhibition [7],inhibition [8],inhibition [9],inhibition [10],inhibition [11],inhibition [12],inhibition [13],inhibition [14],inhibition [15],inhibition [16],inhibition [17],inhibition [18],inhibition [19],inhibition [20]
NS(=O)(=O)c1ccc(N/N=C2\C(=O)Nc3ccc(C(=O)NCCCn4ccnc4)cc32)cc1,22.3%,5.36%,17.6%,4.15%,18.9%,4.37%,28.2%,3.32%,7.39%,2.63%,8.77%,5.67%,25.4%,2.58%,7.85%,2.08%,9.61%,3.97%,12.8%,3.05%
c1ccc(-c2n[nH]cc2-c2ccnc(-c3ccc(OCCN4CCOCC4)cc3)c2)nc1,80.7%,5.97%,57.5%,3.53%,4.78%,4.17%,3.32%,4.09%,2.55%,1.08%,2.14%,-0.2%,-1.4%,0.42%,-1.3%,0.55%,0.57%,-0.89%,-0.56%,-0.33%
CCc1nccc2c1nc(-c1nonc1N)n2CC,3.17%,1.43%,2.71%,0.88%,7.44%,2.5%,21.1%,-0.13%,-0.42%,1.09%,11.5%,1.91%,17%,5.37%,35.2%,2.22%,15.6%,3.79%,26.9%,-0.93%
COc1ccc(C2=C(N3CCc4ccccc43)C(=O)NC2=O)cc1,7.9%,4.84%,8.41%,1.67%,6.23%,1.42%,4.94%,2.47%,2.49%,0.56%,1.57%,2.97%,3.17%,2.46%,4.09%,0.95%,1.69%,2.16%,3.86%,2.62%
Fc1ccc(-c2nc3n(c2-c2ccncc2)CCS3)cc1,3.85%,1.34%,3.94%,3.66%,4.28%,2.32%,3.35%,1.54%,1.87%,1.14%,4.54%,2.98%,5.06%,3.03%,2.88%,1.5%,1.71%,3.31%,4.36%,2.72%
CCc1ccc(Oc2nccc(-c3c(-c4ccc(F)cc4)ncn3C3CCNCC3)n2)cc1,13.7%,4.01%,9.71%,4.32%,10.4%,5.03%,8.46%,3.21%,3.97%,1.24%,3.4%,2.09%,3.7%,2.14%,3.42%,3.03%,4.07%,3.08%,3.54%,3.18%
O=C(Nc1n[nH]c2cc(-c3ccccc3)ccc12)C1CC1,5.1%,5.75%,6.47%,3.2%,3.14%,1.66%,2.57%,1.37%,0.63%,1.2%,1.05%,2.59%,0.78%,0.84%,1.81%,1.2%,0.07%,3.06%,3.36%,3%
C/C(Nc1ccc(S(N)(=O)=O)cc1)=C1/C(=O)Nc2ccccc21,11.3%,-0.08%,9.13%,0.96%,3.66%,0.21%,8.25%,1.97%,4.84%,2.38%,5.13%,2.95%,9.54%,1.62%,14.5%,1.49%,14.6%,2.22%,23.4%,2.94%

# From ChEMBL document CHEMBL1961873, “Compounds: GSK PKIS; Assays: Nanosyn kinase panel” (2012)
